The values below come from PubChem BioAssay (NCI).

The panel holds about 83,000 compounds, 20% with a hit somewhere; the sample as a whole holds those more often.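 Compound tested at a single concentration for 48 hours in 96-well plates; a percent growth value below 10 was scored as active.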 Unmarked numbers belong to inactive results. Activity calls are given as the source filed them. Where a SMILES comes first, the peptide text is derived from it. [ ]: non-standard residue; d: D form. ξ: configuration not given here. ξD = NC(CC(=O)O)C(=O)O

The experiment concerns RPMI-8226 leukemia. Briefly: NCI-60 one-dose screen, 48 h (100 = growth as untreated, 0 = no growth, -100 = all killed). The following applies: 10 µM unless noted. The method, then:
Growth inhibition of the RPMI-8226 human tumor cell line is measured as a screen for anti-cancer activity. Cells are grown in 96 well plates and exposed to the test compound for 48 hours. Compounds are tested at a single concentration, which is 10^-5 M for most compounds. The reported endpoint is percent growth (GI% or GIPRCNT), where numbers from 0 - 100% represent growth inhibition, and numbers from -100% - 0 represent cell death. For example, a value of 40 represents 60% growth inhibition. A value of 0 means no net growth occurred over the course of the experiment. A value of -40 indicates 40% of cells at the beginning of the experiment died by the end of the experiment. A value of -100 means all cells are dead at the end of the experiment.
NCI-60 Human Tumor Cell Lines Screen was performed using the standard one-dose NCI protocol, which is described in more detail at https://dtp.cancer.gov/discovery_development/nci-60/default.htm.
Compounds with GIPRCNT values below 10 were considered active. Activity score was based on GIPRCNT using the following formula: […]
Score is 0 for GIPRCNT values of 100 or above, 50 for GIPRCNT values of 0, and 100 for GIPRCNT values of -100.
`CSc1nc(C)c(C(=O)CCN2CCN(c3ccccn3)CC2)s1`: the growth is 80.1%. For the molecule `Cc1nn(CCO)c(C)c1N=[N+]([O-])c1c(C)nn(CCO)c1C`, the growth was -35% (active). Take `CC(CSc1n[nH]c(=S)s1)c1ccccc1` (stereo not given): the growth is 103%. With `O=C(Nc1ccc(Cl)c(Cl)c1)Nc1ccccc1O`, the growth was 18.8%. As for `CCCC[n+]1c(/C=C\c2c(OC)cc(OC)cc2OC)ccc2ccccc21`, the growth was -25.6% (active). The value for `CCOC(=O)C1=C(C(=O)c2ccccc2)C(c2cccc([N+](=O)[O-])c2)C(C(=O)c2ccccc2)=C(C(=O)OCC)N1` was 32.8%; that for `O=Nc1ccc2ccccc2c1O` was 70%; that for `NNc1cccc([N+](=O)[O-])c1` was 90.9%.

`NCC(=O)NC(CC(=O)O)C(=O)O` (stereo not given) (H-Gly-[ξD]-OH): the growth is 111%.

Consider `Cc1cc(C)c([I+]c2c(C)cc(C)cc2C)c(C)c1`, for which the growth is -8.17% (active). For `Clc1ccccc1C(c1ccccc1)(c1ccccc1)n1ccnc1`, the growth is 18.7%. Regarding `CC(C)(C)CC(C)(C)c1ccc(OCCOCCSC(=N)N)cc1`, the growth was -43.6% (active). `O=C1C=CC(=O)N1C1CCCCCCCCCCC1`: the growth is 31.1%. As to `O=C1C=CC(O)=CC1=P(c1ccccc1)(c1ccccc1)c1ccccc1`, the growth was 74.2%. In the case of `CCOc1ccc(C(C[N+](=O)[O-])Sc2ccccc2N)cc1` (stereo not given), the growth is 6.92% (active). In the case of `COC(=O)[C@]1(C)CCC[C@]2(C)c3ccc(C(C)C)cc3C(=O)[C@@H](Br)[C@@H]12`, the growth is 81.1%. For `N#Cc1c2ccccc2nc2ccccc12`, the growth was 99.3%.

Consider `O=[N+]([O-])c1ccc(Oc2ccccc2Cl)c([N+](=O)[O-])c1`, for which the growth is 78.4%.

In the case of `O=C(/C=C/C(Cl)(Cl)Cl)Nc1ccc(Cl)cc1`, the growth was 75.3%. The value for `Cc1cc2cccnc2c2ncccc12` was 13.4%; that for `O=C(c1ccccc1)C(Br)[N+](=O)[O-]` (stereo not given) was 75.9%; that for `CCCOS(=O)(=O)c1ccccc1` was 71.2%.

In the case of `Oc1c(C(Nc2ccccc2)c2ccccc2)ccc2cccnc12` (stereo not given), the growth is 37.3%.

`O=C1C=C(Cl)C(=O)c2ccccc21`: the growth is 84.7%. As for `Cc1ccc2c(c1)sc(-c1ccc(N(C)C)cc1)[n+]2C`, the growth is -56.7% (active).

`Cc1nc([N+](=O)[O-])c(Sc2nncc(-c3ccccc3)n2)n1C`: the growth is 62.5%. Take `O=C(NNc1ccccc1)OCc1ccccc1`: the growth was 64.2%. `O=C(Cc1nc2cc(Cl)c(Cl)cc2nc1CC(=O)c1ccccc1)c1ccccc1`: the growth was 25.7%.

For `OC(c1cc2ccc(C(F)(F)F)cc2c2cc(C(F)(F)F)ccc12)C1CCCCN1` (stereo not given), the growth is -54.5% (active).

As for `O=C1C=Cc2ccccc2/C1=C/c1nc(-c2ccccc2)oc1O`, the growth is 104%. Under `Cc1oc2c(C)c3oc(=O)cc(C)c3cc2c1CCl` stands 54.4%; under `Nc1nc2ncc(CNc3ccc(C(=O)NC(CCC(=O)NC(CCC(=O)NC(CCC(=O)NC(CCC(=O)NC(CCC(=O)O)C(=O)O)C(=O)O)C(=O)O)C(=O)O)C(=O)O)cc3)nc2c(=O)[nH]1` (stereo not given), 112%; under `Oc1ccc(Br)cc1Sc1cc(Br)ccc1O`, 4.14% (active).

On to `Cc1ccccc1N=C(N)Nc1ccccc1C` (tested in a mixture with another compound), for which the growth was 46.6%. For the molecule `CCCCCCCCCCCCCCCCSC(=NCC)NCC`, the growth is -43.3% (active).

`CN(C)c1ccc2cc3c(cc2c1)Oc1ccccc1N3.[Cl][Zn][Cl]`: the growth was 48.9%. Under `CN(C)c1ccc(/C=C/c2nccc3ccccc23)cc1` stands 72%; under `CN(C)c1ccc(C(=C2C=CC(=[N+](C)C)C=C2)c2ccc(N(C)C)cc2)cc1`, -51.8% (active).

As for `CCOc1ccc(C(CN2CCOCC2)C(C)=O)cc1OC` (stereo not given), the growth is 62.3%. As to `C/C(=N\NC(=S)N1CC2CCC(CC2)C1)c1ccccn1`, the growth is -6.26% (active).
